Screens as filed in PubChem.
SUMO Mot1 rescue = SUMOylation pathway inhibition by Mot1-301 growth rescue | growth rescue, % at 18.8 µM | S. cerevisiae Mot1-301 growth rescue, ATP luminescence, 38.5C; percent above DMSO median, 100 means doubled | AID 2716 | 320,000 compounds, 1% hits;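 active means every valid replicate shows activation above 250% relative to neutral control wells; inactive means the rest, any valid replicate at or below 250%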
AI-2 QS modul = modulators of Vibrio harveyi AI-2 quorum sensing system | Vibrio harveyi JMH597 AI-2 luminescence/OD600 ratio, 9 h; active compounds read low; strain lacks LuxN and CqsS sensors; 0 = neutral-control median | 300,000 compounds, 0.4% hits | activity change, % at 7.5 µM; in the data active means activity change below about -75%, passing the limit was not always enough; inconclusive means no clear call, values can overlap the other calls;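 further: luminescence divided by OD600 gain over 9 h not by final OD600 alone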
ARNT-TACC3 inh = disrupts binding between human ARNT and TACC3 | Q9Y6A5 | AlphaScreen His-ARNT PAS-B/GST-TACC3 binding, luminescence; TACC3 fragment carries E629A point mutation | inhibition, % at 9.99 µM | 390,000 compounds, 0.66% hits | AID 623870;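 active means mean inhibition of replicates at least 50% and at least half of replicates each reaching 50%; inconclusive means half or more replicates reach 50% but mean below 50%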
aDG glyco act = alpha-DG glycosylation activation; Pro5-aDG cells, alpha-DG glycosylation AlphaScreen (IIH6); 0% Pro5, 100% B10-LARGE cell signal; activation, % at 10 µM; 360,000 compounds, 0.22% hits; AID 624168;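 active means activation of at least 8% versus controls, or a plate z-score of at least 8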;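 further: Pro5 are CHO cells carrying HIG-tagged alpha-DG that lacks glycosylation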
A1 inh = inhibitors of the anti-apoptotic protein A1, read as caspase activation; MEF A1-2A-BIM cells, Caspase-Glo 3/7 luminescence, 3 h; percent of clofoctol response, vehicle zero; caspase activation, % (test concentration not listed); 330,000 compounds, 0.066% hits; AID 2462;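 active means over half of replicate activation scores above 10%, or exactly half above 10 with the replicate mean above 10; inconclusive means replicate mean below 10 yet half the replicates above 10; inactive means over half of replicates below 10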
Mot1 SUMO dose = inhibits SUMO pathway, affecting Mot1-301 yeast growth. shares compounds with SUMO Mot1 rescue. 2,300 tested, under 10 active. S. cerevisiae Mot1-301 galactose growth, ATP luminescence, 24 h; -100 = growth of slx-deleted rescue strain. AID 493004. growth activity, percent, % at 42 µM;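 active means Signal drops as the depositor expects, and the fitted half-maximal dose is no more than ten times the top valid tested dose; inconclusive means Poor fit, or a flat curve whose signal drops by 30% to 70%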;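 further: more negative values mean stronger growth rescue toward the control strain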
Large screens that a line does not name were inactive (follow-up assays come after a bar, where shown). Rows were chosen to be rich in hits. Some 1.8% of all compounds tested hit in one or more screens of this group.

CCN(CC)S(=O)(=O)c1ccc(N2CCCC2)c(C(=O)OCC(=O)Nc2cc(C)on2)c1	SUMO Mot1 rescue 543.7 | Mot1 SUMO dose inactive
O=C1CCCN1CCC1CCN(C2CC(=O)N(c3ccc(Cl)cc3)C2=O)CC1 (stereo not given)	SUMO Mot1 rescue 503 | Mot1 SUMO dose inactive
O=C(Nc1ccc(F)cc1)c1cccnn1	SUMO Mot1 rescue 397 | Mot1 SUMO dose inactive
CCCOC(=O)C1=C(C)NC2=C(C(=O)CCC2)C1c1cccs1 (stereo not given)	SUMO Mot1 rescue 451 | Mot1 SUMO dose inactive
C[C@H]1[C@H](C)CC[C@]2(C(=O)O)CC[C@]3(C)C(=CC[C@@H]4[C@@]5(C)CC[C@H](O)C(C)(C)[C@@H]5CC[C@]43C)[C@H]12	none
COc1ccc(Br)cc1C(=O)NCc1cccnc1	none
O=C1CCOc2cc(OCc3ccccc3)ccc21	none
Cc1nnc(NC(=O)c2cccc(S(=O)(=O)N3CCCC3)c2)s1	SUMO Mot1 rescue 575.8 | Mot1 SUMO dose inactive
CCCCCCCCCCOC(=O)Cn1c(COc2ccccc2OC)[n+](C)c2ccccc21	SUMO Mot1 rescue 835.5 | Mot1 SUMO dose inactive
CC1CC(C)(C)N2C(=O)C3(Nc4ccccc4S3)c3cccc1c32 (stereo not given)	SUMO Mot1 rescue 723 | Mot1 SUMO dose inactive
O=Cc1ccccc1OCCN1CCCC1=O	SUMO Mot1 rescue 734.1 | Mot1 SUMO dose inactive
Cc1c(CC(=O)O)c(=O)oc2cc(OCc3ccc(F)cc3F)ccc12	none
O=C(/C=C/c1ccccc1Cl)Nc1cccnc1	none
Oc1ccc(C2=CSC3=NCCN23)cc1O	SUMO Mot1 rescue 718 | Mot1 SUMO dose inactive
COC(=O)[C@@]12CCCCN1[C@H](c1ccc(-c3cccc(Cl)c3)c(OC)c1)[C@H]1C(=O)N(C)C(=O)[C@H]12	SUMO Mot1 rescue 766.0 | Mot1 SUMO dose inactive
O=C(C[C@@H]1CC[C@@H]2[C@H](COC[C@H](O)CN2C(=O)c2ccccc2F)O1)N1CCOCC1	none (no result: SUMO Mot1 rescue, AI-2 QS modul, aDG glyco act, A1 inh)
CC(=O)Nc1cc2oc3ccccc3c2cc1[N+](=O)[O-]	none (no result: SUMO Mot1 rescue, AI-2 QS modul, ARNT-TACC3 inh, A1 inh)
Cc1c(C(=O)N2CCCC2)c(S(=O)(=O)Nc2cccc(Br)c2)c(C)n1C	SUMO Mot1 rescue 708.9 | Mot1 SUMO dose inactive
C=CCNc1nc(NCCOC)c2sc(-c3ccccc3)cc2n1	none (no result: SUMO Mot1 rescue, AI-2 QS modul, ARNT-TACC3 inh, A1 inh)
O=C(NCCc1ccccc1)C(=O)c1c[nH]c2ccccc12	none
CCC(C)NC(=O)CSc1nnc(-c2cc(-c3ccc(C)cc3)nc3ccccc23)n1N (stereo not given)	SUMO Mot1 rescue 971.3 | Mot1 SUMO dose inactive
COc1cc(NC(=O)c2ccc(F)cc2)ccc1NC(=O)c1cc2ccccc2o1	none
O=C(NCCc1c[nH]c2ccccc12)c1cc2sccc2n1Cc1ccccc1	none
CCCCOc1ccc(C(=O)Nc2ccc(CN3CCOCC3)cc2)cc1	SUMO Mot1 rescue 362 | Mot1 SUMO dose inactive
N#Cc1cccc(NC(=O)CSc2nnc(-c3n[nH]c4ccccc34)o2)c1	none
O=C(Nc1cccnc1Cl)c1cc2ccccc2o1	SUMO Mot1 rescue 566.6 | Mot1 SUMO dose inactive
COC(=O)[C@@]12CCCCN1[C@H](c1ccc(-c3ccc(C(C)=O)cc3)cc1)[C@@H]1C(=O)N(C)C(=O)[C@@H]12	SUMO Mot1 rescue 736.5 | Mot1 SUMO dose inactive
Cc1ccc(NP(=O)(c2ccc(N(C)C)cc2NC(=O)c2cccs2)N2CCOCC2)cc1 (stereo not given)	none
CCOc1ccc(-n2cc(C(=O)NCCOC)c3cc(OC)c(OC)cc3c2=O)cc1	SUMO Mot1 rescue 810 | Mot1 SUMO dose inactive
O=C(OCc1ccccc1)c1cccc(-c2nnn(Cc3ccccc3)n2)c1	SUMO Mot1 rescue 390.8 | Mot1 SUMO dose inactive
O=C(c1cccc(Cl)c1)N1CCN(Cc2ccc3c(c2)OCO3)CC1	none
COc1cc(C(=O)NCCOc2cc(C)cc(C)c2)cc(OC)c1OC	SUMO Mot1 rescue 631 | Mot1 SUMO dose inactive
COCCn1c(SCC(=O)Nc2nc3ccccc3s2)nnc1-c1ccoc1C	SUMO Mot1 rescue 601 | Mot1 SUMO dose inactive
Cc1ccc(-c2cc(C(=O)Nc3cc(C)ccc3O)no2)cc1	none
Cc1cc(S(=O)(=O)N2CCCC(N3CCOCC3)C2)c(C)cc1Cl (stereo not given)	SUMO Mot1 rescue 421 | Mot1 SUMO dose inactive
O=C(CC1SC(=Nc2ccc(O)cc2)NC1=O)Nc1ccccc1 (stereo not given)	none
CC(C)N=C(NS(=O)(=O)NC(=O)c1ccccc1)c1ccccc1	SUMO Mot1 rescue 456.2 | Mot1 SUMO dose inactive
O=C(NCc1ccc2c(c1)OCO2)c1cccnc1	none
COc1cc(CN2CCC(Oc3cc(C(=O)NC4CC4)ccc3OC)CC2)cc(OC)c1	SUMO Mot1 rescue 393.3 | Mot1 SUMO dose inactive
COc1ccc(OC)c(C2=Nn3c(nnc3C3CCCCC3)SC2)c1	none
Cc1cc2ncc(-c3cccc(Cl)c3)cn2n1	none (no result: AI-2 QS modul)
O=C(O)c1ccc(Cl)c(NCc2cccs2)c1	SUMO Mot1 rescue 560.0 | Mot1 SUMO dose inactive
COc1ccc(S(=O)(=O)N2CCN(c3ccc(F)cc3)CC2)cc1C(=O)N1CCOCC1	SUMO Mot1 rescue 432 | Mot1 SUMO dose inactive
CN(C)C(=O)CSc1nc2ccc(N3C(=O)c4ccccc4C3=O)cc2s1	SUMO Mot1 rescue 561.8 | Mot1 SUMO dose inactive
Cc1ccc(C)n1-c1ccc(N(C)C)cc1	SUMO Mot1 rescue active | Mot1 SUMO dose inactive
Cc1ccc(S(=O)(=O)N2CCCC2C(=O)NCCc2ccccc2)cc1 (stereo not given)	SUMO Mot1 rescue 471 | Mot1 SUMO dose inactive
CCc1ccccc1NC(=S)NNC(=O)c1ccccc1Cl	SUMO Mot1 rescue active | Mot1 SUMO dose inactive
CCOc1ccc(NC2=NCC(=O)N2Cc2cccs2)cc1	none
CCCN(C)C[C@H]1OCCCC[C@@H](C)Oc2ccc(NC(=O)CCCN(C)C)cc2C(=O)N([C@H](C)CO)C[C@@H]1C	none (no result: SUMO Mot1 rescue, AI-2 QS modul, aDG glyco act, A1 inh)
O=C1CN(C(=O)c2ccccc2F)C(c2ccccc2)c2cc(Cl)ccc2N1 (stereo not given)	SUMO Mot1 rescue 603.5 | Mot1 SUMO dose inactive
COc1ccccc1Nc1nc(N)nc(CN2CCC(C)CC2)n1	none
COc1ccc(/C=N/NC(=O)CNC(=O)c2cccs2)cc1	none
